Results published in the supplement of paper PMC8975748.
Where a name gives a salt, the structure may show the parent alone.

Test system: Saccharomyces cerevisiae BY4741 SeMeCo community
Assay: z-score of subpopulation abundance vs DMSO median, subpopulation auxotrophic for U; higher = larger share of this subpopulation than in DMSO controls
Conditions: 10 µM; 24 h; SM minimal medium; subpopulation (auxotrophy): U
Description: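 Fluorescent four-plasmid SeMeCo (self-establishing metabolically cooperating S. cerevisiae BY4741 community; plasmids pH-mRuby2, pL-mWasabi, pU-eCFP, pM-TagRFP657) was grown 24 h in minimal SM medium with each Selleck FDA-approved drug at 10 µM in 384-well plates. Cells were fixed and imaged by high-content confocal microscopy. For each auxotrophic subpopulation (and the prototroph), a z-score gives the deviation from the DMSO vehicle-control population median.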

First: Nc1ccc(S(=O)(=O)Nc2ccccn2)cc1 [Sulfapyridine]
Second: Nc1ccc(S(=O)(=O)NC(=O)c2ccccc2)cc1 [Sulfabenzamide]
The “z-score of subpopulation abundance” value of the first is higher: -0.03 for the first, -0.51 for the second.

First: CCCCc1oc2ccccc2c1C(=O)c1cc(I)c(OCCN(CC)CC)c(I)c1 [Amiodarone HCl]
Second: CCCNCC(O)COc1ccccc1C(=O)CCc1ccccc1 (stereo not given) [Propafenone HCl]
The “z-score of subpopulation abundance” value of the first is lower: -0.62 for the first, 0.55 for the second.

Compared with NC(=O)c1cnccn1 [Pyrazinamide], NC(=O)c1cn(Cc2c(F)cccc2F)nn1 [Rufinamide] is lower in “z-score of subpopulation abundance” value: 1.27 for the first, -0.6 for the second.

Compared with Cc1onc(-c2ccccc2)c1-c1ccc(S(N)(=O)=O)cc1 [Valdecoxib], Cc1cccc(C#Cc2ccccc2)n1 is higher in “z-score of subpopulation abundance” value: -0.55 for the first, 0.22 for the second.

First: O=C1OC(CN2CCOCC2)CN1/N=C/c1ccc([N+](=O)[O-])o1 (stereo not given) [Furaltadone HCl]
Second: Cc1nc2n(c(=O)c1CCN1CCC(c3noc4cc(F)ccc34)CC1)CCCC2 [Risperidone]
The “z-score of subpopulation abundance” value of the first is lower: 0.25 for the first, 0.56 for the second.

Compared with CN1C[C@@H]2C[C@H]1CN2c1cc2c(cc1F)c(=O)c(C(=O)O)cn2C1CC1 [Danofloxacin Mesylate], CCn1cc(C(=O)O)c(=O)c2cc(F)c(N3CCNCC3)nc21 [Enoxacin] is lower in “z-score of subpopulation abundance” value: 0.06 for the first, -0.4 for the second.

Going from Clc1ccc(CCC(Cn2ccnc2)Sc2c(Cl)cccc2Cl)cc1 (stereo not given) [Butoconazole] to N#CC(c1ccc(Cl)cc1)c1c(Cl)cc(-n2ncc(=O)[nH]c2=O)cc1Cl (stereo not given) [Diclazuril], the “z-score of subpopulation abundance” value falls from -0.41 to -1.07.

Going from C/C(=C\C(=O)OCCCCCCCCC(=O)O)C[C@@H]1OC[C@H](C[C@@H]2O[C@H]2[C@@H](C)[C@H](C)O)[C@@H](O)[C@H]1O [Mupirocin calcium] to CC[C@H](C)C(=O)O[C@H]1C[C@H](O)C=C2C=C[C@H](C)[C@H](CC[C@@H](O)C[C@@H](O)CC(=O)O)[C@H]21 [Pravastatin], the “z-score of subpopulation abundance” value falls from 1.26 to 1.19.

Going from C[C@]12CC[C@@H]3c4ccc(OC(=O)c5ccccc5)cc4CC[C@H]3[C@@H]1CC[C@@H]2O [Estradiol Benzoate] to CC(C)COc1ccc(CNC(=O)N(Cc2ccc(F)cc2)C2CCN(C)CC2)cc1 [Pimavanserin], the “z-score of subpopulation abundance” value rises from -0.43 to 0.22.

Compared with Cc1c(-c2ccc(O)cc2)n(Cc2ccc(OCCN3CCCCCC3)cc2)c2ccc(O)cc12 [Bazedoxifene Acetate], C[C@@H](c1nc(-c2ccc(C#N)cc2)cs1)[C@](O)(Cn1cncn1)c1cc(F)ccc1F [Isavuconazole] is lower in “z-score of subpopulation abundance” value: -0.25 for the first, -1.5 for the second.

Compared with CC[C@@H]1/C=C(\C)C[C@H](C)C[C@H](OC)[C@H]2O[C@@](O)(C(=O)C(=O)N3CCCC[C@H]3C(=O)O[C@H](/C(C)=C/[C@@H]3CC[C@H](Cl)[C@H](OC)C3)[C@H](C)[C@@H](O)CC1=O)[C@H](C)C[C@@H]2OC [Pimecrolimus], CC[C@H]1OC(=O)[C@H](C)[C@@H](O[C@H]2C[C@@](C)(OC)[C@@H](O)[C@H](C)O2)[C@H](C)[C@@H](O[C@@H]2O[C@H](C)C[C@H](N(C)C)[C@H]2O)[C@](C)(O)C[C@@H](C)/C(=N\OCOCCOC)[C@H](C)[C@@H](O)[C@]1(C)O [Roxithromycin] is higher in “z-score of subpopulation abundance” value: -1.72 for the first, 0.31 for the second.

First: COc1ccc2[nH]c([S@@+]([O-])Cc3ncc(C)c(OC)c3C)nc2c1 [NEXIUM (esomeprazole magnesium)]
Second: COc1ccnc(C[S+]([O-])c2nc3cc(OC(F)F)ccc3[nH]2)c1OC (stereo not given) [Pantoprazole]
The “z-score of subpopulation abundance” value of the first is lower: -0.8 for the first, -0.43 for the second.

Going from CCCN(CCC)CCc1cccc2c1CC(=O)N2 [Ropinirole HCl] to CCCc1cc(C(N)=S)ccn1 [Protionamide], the “z-score of subpopulation abundance” value falls from 0.26 to -0.66.

Going from C[C@@H](O)[C@H]1C(=O)N2C(C(=O)O)=C(SCCNC=N)C[C@H]12 [Imipenem] to CO/N=C(\C(=O)N[C@@H]1C(=O)N2C(C(=O)O)=C(CSc3nc(C)c(CC(=O)O)s3)CS[C@H]12)c1csc(N)n1 [Cefodizime Sodium], the “z-score of subpopulation abundance” value rises from 0.59 to 0.88.

First: C[N+](C)(C)CCO.[Cl-] [Choline Chloride]
Second: CCOc1cc(NC(C)=O)ccc1C(=O)OC [Ethopabate]
The “z-score of subpopulation abundance” value of the first is higher: 0.8 for the first, -0.35 for the second.

Compared with CN(C)CCCN1c2ccccc2Sc2ccccc21 [Promazine hydrochloride], CC[C@H](Nc1ncnc2[nH]cnc12)c1nc2cccc(F)c2c(=O)n1-c1ccccc1 [Idelalisib (CAL-101, GS-1101)] is higher in “z-score of subpopulation abundance” value: 0.34 for the first, 1.09 for the second.

Going from C[C@H]1c2cccc(O)c2C(O)=C2C(=O)[C@]3(O)C(O)=C(C(N)=O)C(=O)[C@@H](N(C)C)[C@@H]3[C@@H](O)[C@@H]21 [Doxycycline] to CC1(C)S[C@@H]2[C@H](NC(=O)[C@H](NC(=O)N3CCN(S(C)(=O)=O)C3=O)c3ccccc3)C(=O)N2[C@H]1C(=O)O [Mezlocillin Sodium], the “z-score of subpopulation abundance” value rises from -0.63 to 0.

Compared with C[C@H]1[C@H](NC(=O)/C(=N\OC(C)(C)C(=O)O)c2csc(N)n2)C(=O)N1S(=O)(=O)O [Aztreonam], CO/N=C(\C(=O)N[C@@H]1C(=O)N2C(C(=O)OCOC(=O)C(C)(C)C)=C(/C=C\c3scnc3C)CS[C@H]12)c1csc(N)n1 [Cefditoren Pivoxil] is lower in “z-score of subpopulation abundance” value: -0.07 for the first, -0.88 for the second.

Compared with Cc1nc(C)c(Cl)c(O)c1Cl [Clopidol], CC[C@@]1(O)C(=O)OCc2c1cc1n(c2=O)Cc2cc3cc(O)ccc3nc2-1 [Hydroxy Camptothecine] is lower in “z-score of subpopulation abundance” value: -0.09 for the first, -5.21 for the second.

Going from C[N+]1(C)[C@@H]2C[C@@H](OC(=O)C(O)(c3cccs3)c3cccs3)C[C@H]1[C@@H]1O[C@@H]12 [Tiotropium Bromide hydrate] to NC12CC3CC(CC(C3)C1)C2 [Amantadine HCl], the “z-score of subpopulation abundance” value falls from 0.36 to 0.19.
